# Whole data set: some 16,000 sequences, median “rpm ratio (pull-down/input)” near 0.5, cut for the highest 2% near 5.5. The sample holds the highest values, similar sequences and a random draw of the others, so the mix is not that of the screen.
# Biological target: T1, MBP-FoxP3dN (Mus musculus, UniProt Q99JB6 188-423)
# T1 sequence: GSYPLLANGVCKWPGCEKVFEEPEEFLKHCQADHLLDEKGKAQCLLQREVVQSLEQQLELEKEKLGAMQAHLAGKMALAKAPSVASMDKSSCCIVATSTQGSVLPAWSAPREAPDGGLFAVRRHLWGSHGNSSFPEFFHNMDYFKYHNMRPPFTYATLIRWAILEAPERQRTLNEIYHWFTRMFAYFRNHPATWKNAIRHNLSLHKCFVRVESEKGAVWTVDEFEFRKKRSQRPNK
# Test: PD-seq (MBP pull-down with sequencing); 20 mM Tris-HCl pH 7.5, 100 mM NaCl, 1.5 mM MgCl2, 0.4 uM protein, 0.1 uM dsDNA library, 30 min, room temperature, amylose pull-down; high values mean tight binding
# Conditions: protein: recombinant; tags: His6-MBP; chain copies: 2; dsDNA, one strand shown
# Procedure, shortened: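 Protein and DNA were mixed at 0.4 µM and 0.1 µM and held for 30 min at room temperature in Tris pH 7.5 buffer with NaCl and MgCl2; the protein was a His6-MBP-tagged, N-terminally truncated mouse FoxP3 or FoxP1 fragment from E. coli, and the DNA a Klenow-filled double-stranded degenerate library. Amylose resin captured the complexes, which were washed three times. Binding is read as reads-per-million enrichment of pull-down versus input after Illumina sequencing, with replicates pooled.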
row,Sequence,binding signal
1,GATGATTGTTCTCCCAGCTGATGAATTCTGTATATCGAGTAAACAAATTTTCCTAATCTTTCTGTTCAAGCGCCATCTAC,5.72 RPM ratio (pull-down/input)
2,GATGATTGTTCTCCCAGCTGATGAATTAAGCATCTCGAGTAAACAAATTTTCCTAATCTTTCTGTTCAAGCGCCATCTAC,6.6 RPM ratio (pull-down/input)
3,GATGATTGTTCTCCCAGCTGATGAATTTATTATTTCGAGTAAACAAATTTTCCTAATCTTTCTGTTCAAGCGCCATCTAC,5.57 RPM ratio (pull-down/input)
4,GATGATTGTTCTCCCAGCTGATGAATTGCCGCCATCGAGTAAACAAATTTTCCTAATCTTTCTGTTCAAGCGCCATCTAC,2.97 RPM ratio (pull-down/input)
5,GATGATTGTTCTCCCAGCTGATGAATTTAATTTGTCGAGTAAACAAATTTTCCTAATCTTTCTGTTCAAGCGCCATCTAC,3.39 RPM ratio (pull-down/input)
6,GATGATTGTTCTCCCAGCTGATGAATTTTACGCGTCGAGTAAACAAATTTTCCTAATCTTTCTGTTCAAGCGCCATCTAC,0.624 RPM ratio (pull-down/input)
7,GATGATTGTTCTCCCAGCTGATGAATTCTGTTTGTCGAGTAAACAAATTTTCCTAATCTTTCTGTTCAAGCGCCATCTAC,6.99 RPM ratio (pull-down/input)
8,GATGATTGTTCTCCCAGCTGATGAATTCTGCATGTCGAGTAAACAAATTTTCCTAATCTTTCTGTTCAAGCGCCATCTAC,5.95 RPM ratio (pull-down/input)
9,GATGATTGTTCTCCCAGCTGATGAATTTTGCCCTTCGAGTAAACAAATTTTCCTAATCTTTCTGTTCAAGCGCCATCTAC,1.57 RPM ratio (pull-down/input)
10,GATGATTGTTCTCCCAGCTGATGAATTTGCAAACTCGAGTAAACAAATTTTCCTAATCTTTCTGTTCAAGCGCCATCTAC,0.673 RPM ratio (pull-down/input)
11,GATGATTGTTCTCCCAGCTGATGAATTTCTGTGGTCGAGTAAACAAATTTTCCTAATCTTTCTGTTCAAGCGCCATCTAC,0.335 RPM ratio (pull-down/input)
12,GATGATTGTTCTCCCAGCTGATGAATTTGGTGTCTCGAGTAAACAAATTTTCCTAATCTTTCTGTTCAAGCGCCATCTAC,3.42 RPM ratio (pull-down/input)
13,GATGATTGTTCTCCCAGCTGATGAATTCTATATATCGAGTAAACAAATTTTCCTAATCTTTCTGTTCAAGCGCCATCTAC,1.18 RPM ratio (pull-down/input)
14,GATGATTGTTCTCCCAGCTGATGAATTTCTAATCTCGAGTAAACAAATTTTCCTAATCTTTCTGTTCAAGCGCCATCTAC,0.288 RPM ratio (pull-down/input)
15,GATGATTGTTCTCCCAGCTGATGAATTGCTTTGCTCGAGTAAACAAATTTTCCTAATCTTTCTGTTCAAGCGCCATCTAC,1.22 RPM ratio (pull-down/input)
16,GATGATTGTTCTCCCAGCTGATGAATTGTGTTTATCGAGTAAACAAATTTTCCTAATCTTTCTGTTCAAGCGCCATCTAC,8.53 RPM ratio (pull-down/input)
17,GATGATTGTTCTCCCAGCTGATGAATTTAGCAGCTCGAGTAAACAAATTTTCCTAATCTTTCTGTTCAAGCGCCATCTAC,1.72 RPM ratio (pull-down/input)
18,GATGATTGTTCTCCCAGCTGATGAATTTCATGATTCGAGTAAACAAATTTTCCTAATCTTTCTGTTCAAGCGCCATCTAC,0.692 RPM ratio (pull-down/input)

row,Sequence,binding signal
1,GATGATTGTTCTCCCAGCTGATGAATTGTTAAAATCGAGTAAACAAATTTTCCTAATCTTTCTGTTCAAGCGCCATCTAC,0.291 RPM ratio (pull-down/input)
2,GATGATTGTTCTCCCAGCTGATGAATTGTGTATATCGAGTAAACAAATTTTCCTAATCTTTCTGTTCAAGCGCCATCTAC,6.5 RPM ratio (pull-down/input)
3,GATGATTGTTCTCCCAGCTGATGAATTGCGCGCATCGAGTAAACAAATTTTCCTAATCTTTCTGTTCAAGCGCCATCTAC,2.39 RPM ratio (pull-down/input)
4,GATGATTGTTCTCCCAGCTGATGAATTCTGTTGGTCGAGTAAACAAATTTTCCTAATCTTTCTGTTCAAGCGCCATCTAC,5.56 RPM ratio (pull-down/input)
5,GATGATTGTTCTCCCAGCTGATGAATTTGGTTAATCGAGTAAACAAATTTTCCTAATCTTTCTGTTCAAGCGCCATCTAC,0.489 RPM ratio (pull-down/input)
6,GATGATTGTTCTCCCAGCTGATGAATTATCAGAGTCGAGTAAACAAATTTTCCTAATCTTTCTGTTCAAGCGCCATCTAC,0.249 RPM ratio (pull-down/input)
7,GATGATTGTTCTCCCAGCTGATGAATTTGATTGATCGAGTAAACAAATTTTCCTAATCTTTCTGTTCAAGCGCCATCTAC,2.23 RPM ratio (pull-down/input)
8,GATGATTGTTCTCCCAGCTGATGAATTTGTTAGGTCGAGTAAACAAATTTTCCTAATCTTTCTGTTCAAGCGCCATCTAC,5.73 RPM ratio (pull-down/input)
9,GATGATTGTTCTCCCAGCTGATGAATTTCGTTATTCGAGTAAACAAATTTTCCTAATCTTTCTGTTCAAGCGCCATCTAC,2.7 RPM ratio (pull-down/input)
10,GATGATTGTTCTCCCAGCTGATGAATTCCTTTTATCGAGTAAACAAATTTTCCTAATCTTTCTGTTCAAGCGCCATCTAC,0.345 RPM ratio (pull-down/input)
11,GATGATTGTTCTCCCAGCTGATGAATTGCGAATCTCGAGTAAACAAATTTTCCTAATCTTTCTGTTCAAGCGCCATCTAC,2.16 RPM ratio (pull-down/input)
12,GATGATTGTTCTCCCAGCTGATGAATTTTTGTTTTCGAGTAAACAAATTTTCCTAATCTTTCTGTTCAAGCGCCATCTAC,2.51 RPM ratio (pull-down/input)
13,GATGATTGTTCTCCCAGCTGATGAATTCTATAGCTCGAGTAAACAAATTTTCCTAATCTTTCTGTTCAAGCGCCATCTAC,0.43 RPM ratio (pull-down/input)
14,GATGATTGTTCTCCCAGCTGATGAATTTGTTGAGTCGAGTAAACAAATTTTCCTAATCTTTCTGTTCAAGCGCCATCTAC,5.53 RPM ratio (pull-down/input)
15,GATGATTGTTCTCCCAGCTGATGAATTTGTACCTTCGAGTAAACAAATTTTCCTAATCTTTCTGTTCAAGCGCCATCTAC,2.49 RPM ratio (pull-down/input)
16,GATGATTGTTCTCCCAGCTGATGAATTTCCGTGGTCGAGTAAACAAATTTTCCTAATCTTTCTGTTCAAGCGCCATCTAC,0.282 RPM ratio (pull-down/input)
17,GATGATTGTTCTCCCAGCTGATGAATTATGGAAATCGAGTAAACAAATTTTCCTAATCTTTCTGTTCAAGCGCCATCTAC,0.4 RPM ratio (pull-down/input)

# — article PMC12820563, “FoxP3 forms a head-to-head dimer in vivo and stabilizes its multimerization on adjacent microsatellites”
